Broadly, the AC50 is the midpoint of the concentration-response curve, whichever way the signal moves.

Data on six molecules can be found in PubChem BioAssay (EPA / NIEHS).

Each structure is given as a SMILES string. Active and inactive are the calls of the source. How the source made its calls: active means hit-call score of the fitted dose curve at least 0.9, where 1 is the maximum; inactive means score below 0.9.

Details in all cases: mRNA level, 48 h; actives raise or lower the signal
Read-out in experiment [1]: Paternally Expressed 10 (PEG10), PEG10 (gene 23089)
Put plainly: LTEA_HepaRG_PEG10: Life Technologies and Expression Analysis (LTEA) Assay for Paternally Expressed 10 (PEG10) using HepaRG (AID 2283520). Summed up: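 Differentiated HepaRG cells exposed 48 h in serum-free induction medium to eight half-log concentrations topping at 100 uM, 0.5% DMSO, in duplicate. PEG10 mRNA quantified by TaqMan qRT-PCR, normalized to ACTB, GAPDH and POLR2A; bidirectional fit versus DMSO.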

Read-out in experiment [2]: Nuclear factor NF-kappa-B p105 subunit (Homo sapiens) (UniProt P19838)
Put plainly: LTEA_HepaRG_NFKB1: Life Technologies and Expression Analysis (LTEA) Assay for Nuclear Factor Kappa B Subunit 1 (NFKB1) using HepaRG (AID 2283521).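 On outcome: TaqMan qRT-PCR transcript normalised to ACTB GAPDH and POLR2A housekeeping genes.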 Put shortly: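 Human HepaRG cells receive eight half-log concentrations, highest 100 uM, for 48 h. NFKB1 expression is then quantified by qRT-PCR and analysed for up- or down-regulation relative to 0.5% DMSO vehicle.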

Read-out in experiment [3]: Phosphatase and tensin (PTEN), PTEN (gene 5728)
The experiment is described as follows: LTEA_HepaRG_PTEN: Life Technologies and Expression Analysis (LTEA) Assay for Phosphatase and tensin (PTEN) using HepaRG (AID 2283523). Put shortly: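 HepaRG cells, 48 h after plating, exposed in duplicate for 48 h in serum-free induction medium to 8 half-log concentrations up to 100 uM (0.5% DMSO). PTEN mRNA by qRT-PCR, normalized to ACTB, GAPDH, POLR2A; bidirectional fit versus DMSO.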

Read-out in experiment [4]: solute carrier (SLC22A1), SLC22A1 (gene 6580)
Put plainly: LTEA_HepaRG_SLC22A1: Life Technologies and Expression Analysis (LTEA) Assay for solute carrier (SLC22A1) using HepaRG (AID 2283524). Put shortly: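 Differentiated human HepaRG cells in serum-free induction medium, exposed 48 h in duplicate to 8-point half-log series from 100 µM top in 0.5% DMSO. SLC22A1 mRNA by TaqMan qRT-PCR normalized to ACTB, GAPDH, POLR2A; bidirectional fit versus DMSO.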

Read-out in experiment [5]: NAD(P)H dehydrogenase [quinone] 1 (NQO1), NQO1 (gene 1728)
The experiment is described as follows: LTEA_HepaRG_NQO1: Life Technologies and Expression Analysis (LTEA) Assay for NAD(P)H dehydrogenase [quinone] 1 (NQO1) using HepaRG (AID 2283526). Put shortly:
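Differentiated human HepaRG cells in serum-free induction medium, dosed in duplicate for 48 h at 8 half-log concentrations up to 100 uM in 0.5% DMSO. NQO1 mRNA by qRT-PCR normalized to ACTB, GAPDH, POLR2A; bidirectional fit versus DMSO baseline.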

Read-out in experiment [6]: Nuclear factor erythroid 2-related factor 2 (Homo sapiens) (UniProt Q16236)
Put plainly: LTEA_HepaRG_NFE2L2: Life Technologies and Expression Analysis (LTEA) Assay for Nuclear factor erythroid 2-related factor 2 (NFE2L2) Transcription Factor using HepaRG (AID 2283527).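 On outcome: TaqMan qRT-PCR transcript level normalised to ACTB GAPDH and POLR2A housekeeping genes.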 Put shortly:
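Differentiated human HepaRG cells, serum-free induction medium, exposed 48 h in duplicate to eight half-log concentrations up to 100 uM in 0.5% DMSO. NFE2L2 mRNA by Fluidigm TaqMan qRT-PCR, normalised to ACTB, GAPDH, POLR2A; bidirectional change versus DMSO.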

Read-out in experiment [7]: succinate dehydrogenase complex iron sulfur subunit B (SDHB), SDHB (gene 6390)
Put plainly: LTEA_HepaRG_SDHB: Life Technologies and Expression Analysis (LTEA) Assay for succinate dehydrogenase complex iron sulfur subunit B (SDHB) using HepaRG (AID 2283528). Summed up:
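A human HepaRG culture in serum-free induction medium received test chemicals for 48 h over an eight-point range capped at 100 uM. SDHB expression change was quantified by qRT-PCR.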

Read-out in experiment [8]: solute carrier (SLCO1B1), SLCO1B1 (gene 10599)
Put plainly: LTEA_HepaRG_SLCO1B1: Life Technologies and Expression Analysis (LTEA) Assay for solute carrier (SLCO1B1) using HepaRG (AID 2283530). Summed up:
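SLCO1B1 transcript read by qRT-PCR (Fluidigm arrays), normalized to three housekeeping genes, after 48 h chemical exposure of HepaRG cells; bidirectional concentration-response fitting versus 0.5% DMSO baseline. Eight-point half-log series, maximum 100 uM.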

Read-out in experiment [9]: sulfotransferase 2A1 (SULT2A1), SULT2A1 (gene 6822)
Put plainly: LTEA_HepaRG_SULT2A1: Life Technologies and Expression Analysis (LTEA) Assay for sulfotransferase 2A1 (SULT2A1) using HepaRG (AID 2283531). Summed up: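 HepaRG, 48 h chemical exposure, 8-pt half-log curve from 100 uM in 0.5% DMSO, duplicates. Readout: TaqMan qRT-PCR of SULT2A1 mRNA, housekeeping-normalized. Bidirectional fit vs DMSO baseline.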

Read-out in experiment [10]: Transforming Growth Factor (TGFA), TGFA (gene 7039)
Put plainly: LTEA_HepaRG_TGFA: Life Technologies and Expression Analysis (LTEA) Assay for Transforming Growth Factor (TGFA) using HepaRG (AID 2283532). Summed up: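 Differentiated HepaRG cells exposed 48 hours in serum-free induction medium, 0.5% DMSO vehicle, 8-point half-log series from 100 uM, in duplicate. TGFA mRNA by TaqMan qRT-PCR, normalised to ACTB, GAPDH, POLR2A; bidirectional fit versus DMSO.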

Read-out in experiment [11]: Transforming Growth Factor (TGFB1), TGFB1 (gene 7040)
The experiment is described as follows: LTEA_HepaRG_TGFB1: Life Technologies and Expression Analysis (LTEA) Assay for Transforming Growth Factor (TGFB1) Transporter using HepaRG (AID 2283533). Summed up:
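qRT-PCR readout of TGFB1 transcript in HepaRG lysates, normalized to three housekeeping genes; gain or loss of signal fitted relative to 0.5% DMSO vehicle. Exposure: 48 h, 8-point curve from 100 uM, duplicate wells.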

Read-out in experiment [12]: TIMP1, TIMP1 (gene 7076)
Put plainly: LTEA_HepaRG_TIMP1: Life Technologies and Expression Analysis (LTEA) Assay for TIMP1 using HepaRG (AID 2283534).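 On outcome: TaqMan qRT-PCR signal normalized to ACTB GAPDH and POLR2A housekeeping genes.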 Summed up:
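HepaRG, 48 h exposure, 8-pt half-log series from 100 uM in 0.5% DMSO, duplicates; TIMP1 transcript by Fluidigm qRT-PCR, housekeeping-normalized; bidirectional curve fit vs DMSO baseline.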

Read-out in experiment [13]: Tumor necrosis factor receptor 1 (TNFRSF1A), TNFRSF1A (gene 7132)
The experiment is described as follows: LTEA_HepaRG_TNFRSF1A: Life Technologies and Expression Analysis (LTEA) Assay for Tumor necrosis factor receptor 1 (TNFRSF1A) using HepaRG (AID 2283535). Put shortly: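 HepaRG, 48 h plating then 48 h chemical exposure, serum-free induction media; 8-pt CRC from 100 uM, half-log, 0.5% DMSO vehicle, duplicates. Readout: TaqMan qRT-PCR (Fluidigm), housekeeping-gene normalized; bidirectional fit vs DMSO.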

Read-out in experiment [14]: Cellular tumor antigen p53 (Homo sapiens) (UniProt P04637)
The experiment is described as follows: LTEA_HepaRG_TP53: Life Technologies and Expression Analysis (LTEA) Assay for Tumor Protein P53 (TP53) using HepaRG (AID 2283537). Put shortly:
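Gain or loss of TP53 mRNA signal is scored relative to 0.5% DMSO after 48 h chemical treatment of HepaRG liver cells, tested in duplicate at eight half-log concentrations up to 100 uM.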

Read-out in experiment [15]: UDP glucuronosyltransferase (UGT1A1), UGT1A1 (gene 54658)
The experiment is described as follows: LTEA_HepaRG_UGT1A1: Life Technologies and Expression Analysis (LTEA) Assay for UDP glucuronosyltransferase (UGT1A1) using HepaRG (AID 2283538). Summed up:
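HepaRG cells, 0.5% DMSO vehicle, 48 h exposure in serum-free induction medium to 8-point half-log series topping at 100 uM, in duplicate. UGT1A1 mRNA by Fluidigm qRT-PCR, normalized to ACTB/GAPDH/POLR2A; bidirectional fit versus DMSO.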

Read-out in experiment [16]: Protein phosphatase 2A (PPP2R4), PTPA (gene 5524)
Put plainly: LTEA_HepaRG_PPP2R4: Life Technologies and Expression Analysis (LTEA) Assay for Protein phosphatase 2A (PPP2R4) using HepaRG (AID 2283522). Put shortly:
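Differentiated human HepaRG cells in serum-free induction medium were exposed 48 h to 8 concentrations (top 100 µM, half-log steps, duplicate) in 0.5% DMSO. PPP2R4 mRNA was measured by TaqMan qRT-PCR, normalised to ACTB, GAPDH and POLR2A, and fitted bidirectionally versus DMSO.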

Read-out in experiment [17]: Pyruvate Dehydrogenase Kinase 4 (PDK4), PDK4 (gene 5166)
The experiment is described as follows: LTEA_HepaRG_PDK4: Life Technologies and Expression Analysis (LTEA) Assay for Pyruvate Dehydrogenase Kinase 4 (PDK4) using HepaRG (AID 2283525). Summed up:
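HepaRG cells plated 48 h, then switched to serum-free induction medium and exposed in duplicate for 48 h to 8 half-log concentrations from 100 uM in 0.5% DMSO. PDK4 mRNA measured by qRT-PCR, normalized to ACTB, GAPDH and POLR2A; bidirectional fit versus DMSO.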

Read-out in experiment [18]: Signal transducer and activator of transcription 3 (Homo sapiens) (UniProt P40763)
The experiment is described as follows: LTEA_HepaRG_STAT3: Life Technologies and Expression Analysis (LTEA) Assay for Signal transducer and activator of transcription (STAT3) using HepaRG (AID 2283529). Put shortly:
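Differentiated HepaRG cells, serum-free induction medium, dosed 48 h in duplicate, 8 half-log concentrations from 100 uM in 0.5% DMSO. STAT3 mRNA by qRT-PCR, normalised to ACTB, GAPDH, POLR2A; bidirectional fit versus DMSO.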

Read-out in experiment [19]: Thyroid Hormone Responsive (THRSP), THRSP (gene 7069)
The experiment is described as follows: LTEA_HepaRG_THRSP: Life Technologies and Expression Analysis (LTEA) Assay for Thyroid Hormone Responsive (THRSP) using HepaRG (AID 2283536). Put shortly:
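Differentiated HepaRG cells treated 48 h in serum-free induction medium with 8 half-log concentrations up to 100 uM (0.5% DMSO), duplicates. THRSP mRNA by TaqMan qRT-PCR normalised to ACTB, GAPDH, POLR2A; bidirectional fit versus DMSO.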

Chain of Cellular tumor antigen p53 (Homo sapiens) (P04637 whole entry, looked up): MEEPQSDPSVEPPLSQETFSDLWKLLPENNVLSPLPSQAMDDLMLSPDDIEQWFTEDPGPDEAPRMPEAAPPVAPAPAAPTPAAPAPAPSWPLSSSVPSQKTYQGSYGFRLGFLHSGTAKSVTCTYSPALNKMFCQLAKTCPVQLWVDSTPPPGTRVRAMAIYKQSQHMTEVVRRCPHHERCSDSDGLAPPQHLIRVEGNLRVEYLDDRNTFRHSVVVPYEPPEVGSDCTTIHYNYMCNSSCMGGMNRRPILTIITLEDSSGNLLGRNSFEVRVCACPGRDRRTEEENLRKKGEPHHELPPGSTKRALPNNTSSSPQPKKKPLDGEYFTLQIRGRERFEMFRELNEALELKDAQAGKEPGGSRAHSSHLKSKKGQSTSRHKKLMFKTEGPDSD
Chain of Nuclear factor NF-kappa-B p105 subunit (Homo sapiens) (P19838 whole entry, looked up): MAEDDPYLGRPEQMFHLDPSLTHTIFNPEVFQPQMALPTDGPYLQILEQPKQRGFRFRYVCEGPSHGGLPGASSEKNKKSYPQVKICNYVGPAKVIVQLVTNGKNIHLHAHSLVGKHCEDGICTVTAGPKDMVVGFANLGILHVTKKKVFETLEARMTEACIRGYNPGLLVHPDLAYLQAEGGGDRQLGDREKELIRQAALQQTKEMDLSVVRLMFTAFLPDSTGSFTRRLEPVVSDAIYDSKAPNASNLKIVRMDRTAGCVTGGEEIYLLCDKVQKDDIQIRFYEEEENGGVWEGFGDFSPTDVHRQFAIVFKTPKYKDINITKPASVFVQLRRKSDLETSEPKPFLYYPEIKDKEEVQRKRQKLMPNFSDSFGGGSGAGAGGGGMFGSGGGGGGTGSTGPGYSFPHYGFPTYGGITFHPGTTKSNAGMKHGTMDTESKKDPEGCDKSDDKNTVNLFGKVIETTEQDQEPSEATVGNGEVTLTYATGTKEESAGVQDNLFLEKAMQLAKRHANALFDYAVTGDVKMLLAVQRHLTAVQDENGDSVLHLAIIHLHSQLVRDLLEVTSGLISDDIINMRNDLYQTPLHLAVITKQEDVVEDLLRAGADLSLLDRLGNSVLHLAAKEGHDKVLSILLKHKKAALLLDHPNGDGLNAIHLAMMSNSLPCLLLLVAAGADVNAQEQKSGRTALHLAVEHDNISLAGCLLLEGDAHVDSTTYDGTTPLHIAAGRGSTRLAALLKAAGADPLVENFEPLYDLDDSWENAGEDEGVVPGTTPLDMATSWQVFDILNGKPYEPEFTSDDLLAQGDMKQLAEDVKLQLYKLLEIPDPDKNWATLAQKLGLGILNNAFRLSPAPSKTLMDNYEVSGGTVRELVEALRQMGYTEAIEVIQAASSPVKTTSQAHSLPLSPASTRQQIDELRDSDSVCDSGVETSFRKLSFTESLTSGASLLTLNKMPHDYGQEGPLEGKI
Chain of Nuclear factor erythroid 2-related factor 2 (Homo sapiens) (Q16236 whole entry, looked up): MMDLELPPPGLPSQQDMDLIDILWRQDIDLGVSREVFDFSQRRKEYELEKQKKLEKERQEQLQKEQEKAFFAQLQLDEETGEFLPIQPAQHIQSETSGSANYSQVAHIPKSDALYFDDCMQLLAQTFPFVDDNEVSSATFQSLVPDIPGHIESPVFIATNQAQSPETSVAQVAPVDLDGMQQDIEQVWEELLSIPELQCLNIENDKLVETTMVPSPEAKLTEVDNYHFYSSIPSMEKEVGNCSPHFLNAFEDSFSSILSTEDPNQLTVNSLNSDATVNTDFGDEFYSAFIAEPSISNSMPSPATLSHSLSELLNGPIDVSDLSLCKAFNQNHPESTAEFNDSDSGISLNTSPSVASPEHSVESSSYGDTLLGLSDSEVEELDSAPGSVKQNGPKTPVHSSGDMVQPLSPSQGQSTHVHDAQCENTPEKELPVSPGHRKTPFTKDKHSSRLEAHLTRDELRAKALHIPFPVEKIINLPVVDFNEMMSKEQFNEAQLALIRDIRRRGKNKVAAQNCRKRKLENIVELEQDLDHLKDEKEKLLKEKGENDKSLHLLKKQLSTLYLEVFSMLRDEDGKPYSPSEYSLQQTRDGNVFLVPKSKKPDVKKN
Chain of Signal transducer and activator of transcription 3 (Homo sapiens) (P40763 whole entry, looked up): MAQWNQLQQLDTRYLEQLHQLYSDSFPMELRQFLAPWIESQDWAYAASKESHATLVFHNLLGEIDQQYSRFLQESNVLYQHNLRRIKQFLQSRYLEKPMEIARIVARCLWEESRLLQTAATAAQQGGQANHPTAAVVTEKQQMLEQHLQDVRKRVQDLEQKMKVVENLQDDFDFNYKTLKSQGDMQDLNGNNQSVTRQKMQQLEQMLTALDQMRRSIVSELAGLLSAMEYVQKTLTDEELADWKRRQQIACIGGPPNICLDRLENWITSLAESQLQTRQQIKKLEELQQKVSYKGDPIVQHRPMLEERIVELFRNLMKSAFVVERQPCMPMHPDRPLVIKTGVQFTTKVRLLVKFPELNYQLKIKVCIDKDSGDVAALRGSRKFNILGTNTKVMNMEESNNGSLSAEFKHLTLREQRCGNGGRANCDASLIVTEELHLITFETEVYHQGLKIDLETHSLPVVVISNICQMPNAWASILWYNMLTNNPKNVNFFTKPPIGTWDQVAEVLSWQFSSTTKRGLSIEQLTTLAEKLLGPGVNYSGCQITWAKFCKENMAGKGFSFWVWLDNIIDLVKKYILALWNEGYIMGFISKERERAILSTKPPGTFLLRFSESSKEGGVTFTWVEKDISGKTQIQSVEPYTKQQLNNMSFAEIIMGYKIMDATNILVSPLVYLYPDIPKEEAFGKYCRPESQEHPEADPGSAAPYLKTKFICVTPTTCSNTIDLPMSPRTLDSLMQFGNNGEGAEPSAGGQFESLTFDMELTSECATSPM

As for `CC(C)c1ccc(C(=O)N=C(N)N)cc1S(C)(=O)=O`, the result in experiment [1], in [7], in [8], in experiment [9] and in experiment [12] was inactive. Also, the AC50 in experiment [2] was 0.291 µM (active); in [3] it was 0.277 µM (active); in experiment [4] it was 0.35 µM (active); in experiment [5] it was 0.959 µM (active); in experiment [6], 7.8 µM (active); in experiment [10], 0.555 µM (active). The AC50 in experiment [11] was 0.403 µM (active); in experiment [13], 0.337 µM (active); in [14] it was 0.457 µM (active); in experiment [15], 10.2 µM (active).

Take `O=[N+]([O-])C(CO)(CO)CO`: the molecule was called inactive in experiment [1], in experiment [2], in experiment [16], in [3], in experiment [4] and in experiment [5]. For the same molecule, the molecule was called inactive in [8], in [9], in [10], in experiment [11], in experiment [12] and in experiment [13]. For the same molecule, the call in experiment [14] and in [15] was inactive.

In the case of `CN[C@H]1CC[C@@H](c2ccc(Cl)c(Cl)c2)c2ccc(S(N)(=O)=O)cc21`, the outcome in [1], in experiment [3], in experiment [5], in [7], in experiment [8] and in [10] was inactive. The call in experiment [11], in experiment [12] and in [13] was inactive. Moreover, the AC50 in experiment [2] was 81.4 µM (active); in experiment [4], 22.4 µM (active); in experiment [17] it was 83 µM (active); in experiment [6], 81.5 µM (active); in experiment [18], 50 µM (active); in [9], 87.6 µM (active). Further, in [14], the concentration at half-maximal activity (AC50) was 87.6 µM (active).

Turning to `COC(=O)c1ccc(O)cc1`, the result in [1], in experiment [2], in experiment [3], in experiment [4], in experiment [5] and in experiment [6] was inactive. The call in [7], in experiment [18], in experiment [8], in experiment [9], in [10] and in [11] was inactive. The molecule was classed as inactive in experiment [12], in experiment [13], in [14] and in experiment [15].

In the case of `CC(C)(C)c1cc(O)c(C(C)(C)C)cc1O`, the half-maximal activity concentration (AC50) in experiment [1] was 32.5 µM (active); in experiment [3], 87.6 µM (active); in experiment [4], 76.8 µM (active); in experiment [5] it was 80.6 µM (active); in experiment [8], 79.1 µM (active); in [9] it was 90.9 µM (active). Also, the concentration at half-maximal activity (AC50) in [12] is 50 µM (active); in experiment [13] it was 78.3 µM (active); in experiment [14], 86.7 µM (active). In addition, the result in [2], in [17], in [6], in experiment [7], in experiment [18] and in experiment [10] was inactive. Further, the molecule was called inactive in experiment [11].

Regarding `C[C@]12C=CC(=O)C=C1CC[C@@H]1[C@@H]2C(=O)C[C@@]2(C)[C@H]1CC[C@]2(O)C(=O)CO`, the result in experiment [1], in experiment [2], in experiment [3], in experiment [4], in experiment [17] and in [5] was inactive. Further, the call in experiment [6], in experiment [7], in experiment [18], in experiment [8], in experiment [9] and in experiment [10] was inactive. For the same molecule, the outcome in experiment [11], in [12], in experiment [13], in [19] and in experiment [14] was inactive. In addition, in experiment [15], the AC50 was 50 µM (active).
